# Measurements: PubChem BioAssay (NCATS)
# Inconclusive results are not listed. The source made the active and inactive calls. Calls follow the shape of the dose curve; as a rule, active = well fitted cell-killing curve with a large enough effect; inconclusive = small, poorly fitted or top-dose-only effect; inactive = no such curve, though single readings can be large or run the other way.
# Experiment: qHTS of pediatric cancer cell lines to identify multiple opportunities for drug repurposing: Primary screen for NB-EBc1 cells (AID 1347095)
# Conditions: NB-EBc1 neuroblastoma viability, CellTiter-Glo luminescence, 48 h; series mostly up to 46 µM; activity change, negative = cytotoxic: at the top concentration
# Text: Drug repurposing or repositioning has been offered as a strategy for drug development in oncology programs. This approach has special potential for childhood cancers and other rare or orphan diseases, where the expected return on new drug development has been a disincentive to pharmaceuticals. […] In this project we exploit the poly-pharmacology of drugs to discover new indications via phenotypic screening of a panel of 19 well-characterized cell lines derived from solid tumors seen in children and adolescents. The goal is to identify approved drugs with previously unrecognized anticancer properties that has the potential to reveal new mechanisms and biological processes involved in carcinogenesis or drug resistance. We employed a titration-based paradigm (quantitative high-throughput screening or qHTS), where all compounds were tested at multiple concentrations for their effect on cell viability. Concentration-response curves (CRCs) were derived directly from the primary screen, and both potency and efficacy values were used to identify compounds with robust bioactivity profiles. We screened the NIH Chemical Genomics Center (NCGC) Pharmaceutical Collection (NPC) and Mechanism Interrogation Plate (MIPE) small molecule collections of approved and investigational compounds against these cell lines; and measured metabolically active cells after 48 hours of compound treatment as a proxy for cell viability. […] Assay Submitter: Nathalia J. Martinez, National Center for Advancing Translational Sciences, National Institutes of Health, Rockville, MD, USA; email: natalia.martinez@nih.gov Shen, M et al. Quantitative high-throughput phenotypic screening of pediatric cancer cell lines identifies multiple opportunities for drug repurposing. Oncotarget 2017 Dec 19;9(4):4758-4772. PMID 29435139.
# The cells were obtained from University of North Carolina (UNC), Pediatric Preclinical Testing Program (PPT), and Coriell Institute (CI). qHTS cell viability assay: Cells were assayed in growth media at a density of 500-1,000 cells/well. Five microliters of cells were dispensed into 1,536-well, white, solid-bottom, TC-treated plates (Greiner Bio One) using a multidrop dispenser and incubated at 37 degrees C, 5% CO2, under a humidified atmosphere for 5 hours. Twenty-three nanoliters of compounds and controls (neutral control DMSO or positive control bortezomib at final concentration of 2.3 µM) were subsequently transferred by Kalypsys pintool. For primary screens, the MIPE collection was tested at 11-point dilutions (final concentrations range from 0.78 nM to 46 µM) and the NPC collection at 8-point dilutions (final concentrations range from 0.59 nM to 46 µM). Compounds tested in follow-up screens were assayed at 11-point dilutions. Cells were incubated for 48 hours, followed by addition of 3 µL of CellTiter-Glo (Promega). After a 15 min incubation at room temperature, samples were analyzed for luminescence intensity using a ViewLux High-throughput CCD imager equipped with clear filters.
# Potency is read from the fitted curve at half-maximal effect.
SMILES,"activity change, negative = cytotoxic",Potency
CC(C)(C)c1cc(C=O)cc(C(C)(C)C)c1O,12.7% (inactive),–
CC(C)C(=O)Nc1cccc(C2CN3CCSC3=N2)c1 (stereo not given),16.9% (inactive),–
Nc1ccc(C(=O)N2CC3CC(CN(Cc4ccccc4)C3)C2)cc1,8.88% (inactive),–
O=C(Oc1ccccc1)c1cccc(C(=O)Oc2ccccc2)c1,21.7% [at 92.7 µM] (inactive),–
O=C(Nc1ccc(Cl)cc1)Nc1ccc(Cl)c(Cl)c1,–,23.7 µM (active)
CO[C@@H]1[C@@H](OC)[C@H](C)[C@@](O)(CC(=O)O)O[C@H]1[C@H](C)[C@H]1O[C@@]2(CC[C@@](C)([C@H]3CC[C@@](C)([C@@H]4O[C@@H]([C@H]5O[C@](C)(O)[C@H](C)C[C@@H]5C)C[C@@H]4OC4C[C@H](OC)[C@@H](OC)[C@H](C)O4)O3)O2)C[C@H](O)[C@H]1C (stereo not given in full),–,0.266 µM (active)
CC(=O)Nc1c(I)c(NC(C)=O)c(I)c(C(=O)O)c1I,-4.58% (inactive),–
NS(=O)(=O)c1ccc(N2CCCCS2(=O)=O)cc1,12.1% (inactive),–
CN1CCC(N(Cc2cccs2)c2ccccc2)CC1,-5.37% (inactive),–
CC(C)=CCC/C(C)=C/CC/C(C)=C/C(=O)OCC(=O)[C@@]1(O)CC[C@H]2[C@@H]3CCC4=CC(=O)C=C[C@]4(C)[C@H]3[C@@H](O)C[C@@]21C,–,21.1 µM (active)
NC(=O)NS(=O)(=O)c1ccc(Cl)cc1,19.8% (inactive),–
O=C(c1ccco1)N1CCNCC1,10.2% (inactive),–
Cc1nc2n(c(=O)c1CCN1CCC(C(=O)c3ccc(F)cc3)CC1)CCS2,-16.8% (inactive),–
CC(C)C(C)(C)C(C)(C)C(C)(C)S,24.8% [at 92.7 µM] (inactive),–
COc1cc(NS(=O)(=O)c2ccc(N)cc2)nc(C)n1,24.4% (inactive),–
O=C(O)c1ccccc1S,25.3% (inactive),–
O=C(O)/C=C(\CC(=O)O)C(=O)O,21.3% (inactive),–
COc1cc2nc(Cl)nc(N)c2cc1OC,18.7% (inactive),–
CCOC(=O)Oc1ccc(CCNC(=O)[C@H](CCSC)NC(C)=O)cc1OC(=O)OCC,16% (inactive),–
CNC(=O)c1c(I)c(NC(C)=O)c(I)c(C(=O)O)c1I,19.9% (inactive),–

SMILES,"activity change, negative = cytotoxic",Potency
CCCCCOc1ccc(C2SC(=O)NC2=O)cc1OCC (stereo not given),2.88% (inactive),–
CC(=O)OC[C@H]1O[C@@H](OC(C)=O)[C@H](OC(C)=O)[C@@H]1OC(C)=O,21.8% (inactive),–
Oc1ccccc1-c1nnco1,16.6% (inactive),–
CCOC(=O)CN1CCCC1=O,28.7% (inactive),–
COc1cc(C=O)ccc1O,20.7% (inactive),–
Cc1cccc(OCC(O)CNC(C)(C)C)c1C (stereo not given),3.5% (inactive),–
CC(C)=CCC/C(C)=C/CC/C(C)=C/CCC(=O)OC/C=C(\C)CCC=C(C)C,21.9% (inactive),–
N#CSCC(=O)O,22.2% (inactive),–
CC1CC(=O)NN=C1c1ccc(NCC(C)(C)NCC(O)COc2cc(Cl)ccc2C#N)cc1 (stereo not given),-1.34% (inactive),–
COC(=O)C1=C(C)NC(COC(N)=O)=C(C(=O)OC(C)C)C1c1cccc(Cl)c1Cl (stereo not given),-3.52% (inactive),–
O=C(C1CCCCC1)N1CC(=O)N2CCCc3ccccc3C2C1 (stereo not given),35.8% (inactive),–
CN(C(=O)C(Cl)Cl)c1ccc(OC(=O)c2ccco2)cc1,0.619% (inactive),–
C=CC[N+]1([C@H]2C[C@H]3[C@@H]4CC[C@H]5C[C@H](OC(C)=O)[C@@H](N6CCCCC6)C[C@]5(C)[C@H]4CC[C@]3(C)[C@H]2OC(=O)CC)CCCCC1,37.8% (inactive),–
CN1CCC(=C2c3ccccc3CCc3cccnc32)CC1,6.03% (inactive),–
CC(=O)OCC(=O)[C@@]1(O)CCC2C3CCC4=CC(=O)CC[C@]4(C)C3[C@@H](O)C[C@@]21C (stereo not given in full),3.56% (inactive),–
Cc1cc(C(C)(C)C)c(O)c(C(C)(C)C)c1,17.5% (inactive),–
CCOC(=O)N1CCC(Nc2ccc(Cl)cc2N)CC1,–,6.68 µM (active)
Cc1ccccc1N1CCN(CCc2nnc3n2CCCC3)CC1,2.45% (inactive),–
CC(C)CCCC(C)NCCC(C)C (stereo not given),-2.07% (inactive),–
CC(C)(C)CC(=O)OCC(=O)[C@@]1(O)CC[C@H]2[C@@H]3CCC4=CC(=O)C=C[C@]4(C)[C@H]3[C@@H](O)C[C@@]21C,0.554% (inactive),–
